# Some compounds were tested as several samples or in several runs, with calls that do not always agree. Activity calls are given as the source filed them. The calls were made as follows: active = hit-call score of the fitted dose curve at least 0.9, where 1 is the maximum; inactive = score below 0.9.
# Read-out: Forkhead box O1 (FOXO1), FOXO1 (gene 2308)
# Assay: LTEA_HepaRG_FOXO1: Life Technologies and Expression Analysis (LTEA) Assay for Forkhead box O1 (FOXO1) using HepaRG (AID 2283456)
# Details: mRNA level, 48 h; actives raise or lower the signal
# Method: LTEA_HepaRG is a cell based, multiplexed-readout assay that uses HepaRG, a human liver cell line, with measurements taken at 48 hours after chemical dosing on a 96-well plate.LTEA_HepaRG_FOXO1 is one of 102 assay component(s) measured in the LTEA HepaRG cell culture assay. It is a marker of Cell proliferation, survival, death.Data from the assay component LTEA_HepaRG_FOXO1 was analyzed into 1 endpoint. This assay endpoint, LTEA_HepaRG_FOXO1, was analyzed with bidirectional fitting relative to DMSO as the negative control and baseline of activity. Using a type of inducible reporter, measures of mRNA induction for gain or loss-of-signal activity can be used to understand regulation of transcription factor activity. To generalize the intended target to other relatable targets, this assay endpoint is annotated to the dna binding intended target family, where the subfamily is forkhead box protein.
# A total of 1060 chemcials from the ToxCast library were tested in eight-point concentration-response experiments. Cell culture and cytotoxicity assays were conducted at Thermo Fisher Scientific's Custom Services facility (Madison, WI). A single lot of human HepaRG cells (Thermo Fisher Scientific, Frederick, MD) was used for the cell culture experiments. 96-well format collagen type I coated plates of human HepaRG cells were prepared using established methods. Briefly, cryopreserved HepaRG cells were thawed, plated at a density of approximately 100,000 cells/well in HepaRG Thaw, Plate, and General Purpose media (HPRG770, Thermo Fisher Scientific), and incubated for 48 hours. 0.5% DMSO was selected as vehicle control to balance the requisite need of DMSO in HepaRG cultures to maintain differentiation (for example, baseline metabolism, proportions of hepatocytes vs. cholangiocytes), while enabling further hepatic receptor pathway activation (for example, PXR and CAR) in response to chemical exposure. 48 hours after plating, the culture medium was replaced with HepaRG Serum-Free Incudtion Media. Cells were exposed to each test chemical in duplicate and maintained in CO2 incubators for another 48 hours. Chemical plates were thawed to room temperature and 200x concentrations of treatment groups were prepared. 8-point conentration-reponse curves were made with the highest exposure at 100 uM, followed by half-log dilutions, all in 0.5% DMSO. Each test plate contained variouse controls, induction positive controls (1mM phenobarbital), cytotoxicity positive controls ([…] aflatoxin B1), vehicle controls (0.5% DMSO), and total lysis controls (0.5% DMSO). Cell morphology images were taken using an Essen IncuCyte FLR automated microscope, with six 96-well plates imaged in about 24 minutes. Images were captured and exported and JPEG files. Spent culture media was transfered to black-well plates for the LDH assay, and remaining media was sorted at -80 C for later use. Cells were treated with RLT buffer and frozen until shipped for gene expression analysis. Total RNA was isolated from the cell suspension in 75 uL of Buffer RLT (Qiagen, Germantown, MD 20874) by Quintiles/Expression Analysis (Durham, NC) using a custom isolation procedure. Total RNA from each plate well was transferred to a preamplification plate. Fluidigm's 96.96 Dynamic ArrayTM (Fluidigm, Amsterdam, the Netherlands) technology was used for gene expression analyses by quantitative reverse transcription polymerase chain reaction (qRT-PCR, performed by Quintiles/Expression Analysis, Durham, NC)89. Standard TaqManTM Assays (Applied Biosystems/ThermoFisher Scientific, Foster City, CA) were used to assess the expression of 93 genes selected based on their selectivity and sensitivity to important hepatic receptors known to be modulated by environmental chemicals; importance in human hepatocyte functionality; and hepatotoxicity. […]
SMILES,outcome,AC50
O=S1OCC2C(CO1)C1(Cl)C(Cl)=C(Cl)C2(Cl)C1(Cl)Cl (stereo not given),inactive,–
C#CCN1C(=O)COc2cc(F)c(N3C(=O)C4=C(CCCC4)C3=O)cc21,inactive,–
CCN(CC)C(=O)SCc1ccc(Cl)cc1,inactive,–
O=C(O)CCCOc1ccc(Cl)cc1Cl,inactive,–
N#CN,inactive,–
CNC(=O)Oc1ccccc1OC(C)C,inactive,–
O=S(=O)(O)C(F)(F)C(F)(F)C(F)(F)C(F)(F)C(F)(F)C(F)(F)C(F)(F)C(F)(F)F,inactive,13.3 µM (active)
CCCN(CCOc1c(Cl)cc(Cl)cc1Cl)C(=O)n1ccnc1,–,88.7 µM (active)
N#Cc1c(Cl)c(Cl)c(Cl)c(C#N)c1Cl,–,21.2 µM (active)
O=C(NC(=O)c1c(F)cccc1F)Nc1ccc(OC(F)(F)C(F)OC(F)(F)F)c(Cl)c1 (stereo not given),inactive,–
CCOC1Oc2ccc(OS(C)(=O)=O)cc2C1(C)C (stereo not given),–,50 µM (active)
Cc1[nH]c(=O)n(C(C)(C)C)c(=O)c1Cl,inactive,–
O=C(O)COc1ccc(Cl)cc1Cl,inactive,–
Oc1ccc(Cl)cc1Cc1ccccc1,inactive,–
CCC(C)(NC(=O)c1cc(Cl)c(C)c(Cl)c1)C(=O)CCl (stereo not given),inactive,–
CCC(C)(C)C(=O)OC1=C(c2ccc(Cl)cc2Cl)C(=O)OC12CCCCC2,inactive,–
O=[N+]([O-])c1c(Cl)c(Cl)c(Cl)c(Cl)c1Cl,inactive,–
CCc1ccc(C(=O)NN(C(=O)c2cc(C)cc(C)c2)C(C)(C)C)cc1,inactive,–
CC1(c2ccc(Oc3ccccc3)cc2)OC(=O)N(Nc2ccccc2)C1=O (stereo not given),–,50.2 µM (active)

SMILES,outcome,AC50
COP(=S)(OC)Oc1ccc([N+](=O)[O-])cc1,inactive,–
CC(C)OC(=O)Nc1cccc(Cl)c1,inactive,–
CC[C@H](C)[C@H]1O[C@]2(C=C[C@@H]1C)C[C@@H]1C[C@@H](C/C=C(\C)[C@@H](O[C@H]3C[C@H](OC)[C@@H](O[C@H]4C[C@H](OC)[C@@H](O)[C@H](C)O4)[C@H](C)O3)[C@@H](C)/C=C/C=C3\CO[C@@H]4[C@H](O)C(C)=C[C@@H](C(=O)O1)[C@]34O)O2 (tested in a mixture with another compound),–,17.5 µM (active)
CCC(C)Nc1c([N+](=O)[O-])cc(C(C)(C)C)cc1[N+](=O)[O-] (stereo not given),inactive,–
OCCOc1ccccc1,inactive,–
O=C1c2ccccc2C(=O)N1SC(Cl)(Cl)Cl,inactive,–
COP(=O)(OC)OC=C(Cl)Cl,inactive,–
Clc1ccccc1-c1nnc(-c2ccccc2Cl)nn1,inactive,–
O=C(O)C(F)(F)C(F)(F)C(F)(F)C(F)(F)C(F)(F)C(F)(F)C(F)(F)F,inactive,50 µM (active)
CCCN(CCC)c1c([N+](=O)[O-])cc(C(F)(F)F)cc1[N+](=O)[O-],inactive,–
CNC(=O)Oc1cccc(N=CN(C)C)c1,inactive,–
ClC1C(Cl)C(Cl)C(Cl)C(Cl)C1Cl (stereo not given),inactive,–
O=[N+]([O-])/N=C1\NCCN1Cc1ccc(Cl)nc1,inactive,–
CNC(=O)CSP(=S)(OC)OC,inactive,–
CC1(C)C(C=C(Cl)Cl)C1C(=O)OC(C#N)c1ccc(F)c(Oc2ccccc2)c1 (stereo not given),inactive,–
CC(C)(C)C(O)C(Oc1ccc(Cl)cc1)n1cncn1 (stereo not given),inactive,–
COP(=S)(OC)Oc1ccc(SC)c(C)c1,inactive,–
CC(C)(C)C(O)/C(=C\c1ccc(Cl)cc1Cl)n1cncn1 (stereo not given),–,89.4 µM (active)
CC(C)N(C(=O)COc1nnc(C(F)(F)F)s1)c1ccc(F)cc1,inactive,–
